# Test results: PubChem BioAssay (NCI)
# About 83,000 compounds went through this panel and 20% of them were active in at least one assay; those are over-represented in the sample as a whole.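 How to read the values: 0–100, growth inhibition (40 = 60% inhibited); 0, no net growth; -100 to 0, cell death (-40 = 40% of starting cells died; -100 = all dead).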 Unmarked numbers belong to inactive results. The source made the active and inactive calls. Rule for the calls: active = growth percent below 10; inactive = the rest.
# Columns and labels:
# Experiment in all cases: NCI-60 one-dose screen, 48 h (100 = growth as untreated, 0 = no growth, -100 = all killed)
# NCI-H23 lung = settings: 10 µM unless noted
# NCI-H226 lung = settings: 10 µM unless noted
# NCI-H322M lung = settings: 10 µM unless noted
# HOP-62 NSCLC = settings: 10 µM unless noted
# NCI-H460 lung = settings: 10 µM unless noted
# HOP-92 NSCLC = settings: 10 µM unless noted
# NCI-H522 lung = settings: 10 µM unless noted
# 786-0 renal = settings: 10 µM unless noted
# COLO 205 colon = settings: 10 µM unless noted
# DU-145 prostate = settings: 10 µM unless noted
# K-562 leukemia = settings: 10 µM unless noted
# MALME-3M melanoma = settings: 10 µM unless noted
# MDA-MB-231 breast = settings: 10 µM unless noted
# RXF 393 renal = settings: 10 µM unless noted
# SF-268 CNS = settings: 10 µM unless noted
# SF-295 CNS = settings: 10 µM unless noted
# SF-539 CNS = settings: 10 µM unless noted
# M14 melanoma = settings: 10 µM unless noted
# UACC-257 melanoma = settings: 10 µM
Structure (SMILES),growth (NCI-H23 lung),growth (NCI-H226 lung),growth (NCI-H322M lung),growth (HOP-62 NSCLC),growth (NCI-H460 lung),growth (HOP-92 NSCLC),growth (NCI-H522 lung),growth (786-0 renal),growth (COLO 205 colon),growth (DU-145 prostate),growth (K-562 leukemia),growth (MALME-3M melanoma),growth (MDA-MB-231 breast),growth (RXF 393 renal),growth (SF-268 CNS),growth (SF-295 CNS),growth (SF-539 CNS),growth (M14 melanoma),growth (UACC-257 melanoma)
C=C1C(=O)O[C@H]2[C@H]1CC/C(COC(=O)NCc1ccc(OC)cc1)=C\CC[C@@]1(C)O[C@@H]21,74.2%,64.5%,84.6%,67.5%,77.7%,63.3%,-55.5% (active),15.6%,-17.7% (active),33.5%,14%,98.3%,60.9%,15%,55.5%,96.2%,50.2%,32.9%,–
COc1ccc2c(c1)NC(=O)CN2c1nc(C)nc2ccccc12,20.4%,65.8%,42.8%,29.2%,2.28% (active),-5.74% (active),-21.1% (active),19.8%,-35% (active),-0.215% (active),9.83% (active),67.6%,11.6%,55.1%,24.4%,14.2%,-0.932% (active),10.8%,–
CCCCCCC[C@@H](O)CC(=O)N[C@H](CCCCN)C(=O)N[C@H](Cc1c[nH]c2ccccc12)C(=O)NC(CCCCN)C(=O)N[C@H](CC(C)C)C(=O)N[C@H](Cc1ccccc1)C(=O)N[C@H](CCCCN)C(=O)N[C@H](CCCCN)C(=O)N[C@H](CC(C)C)C(=O)N1CCCC1C(=O)N[C@H](CCCCN)C(=O)N[C@H](Cc1ccccc1)C(=O)N[C@H](CC(C)C)C(=O)N[C@H](Cc1c[nH]cn1)C(=O)N[C@H](CC(C)C)C(=O)N[C@H](C)C(=O)N[C@H](CCCCN)C(=O)N[C@H](CCCCN)C(=O)N[C@H](Cc1ccccc1)C(=O)O (stereo partly specified),-41.6% (active),-21.3% (active),-71.9% (active),-59% (active),-25.4% (active),-54.4% (active),-48.8% (active),-34.4% (active),-47.6% (active),-77.2% (active),-33.3% (active),-2.57% (active),-71.4% (active),-39% (active),-54.2% (active),-60.8% (active),-30.8% (active),-43.4% (active),-64.9% (active)
COc1cc(C2C=C(C)N=C3SC(C)=NN32)cc(OC)c1OC (stereo unspecified),94.8%,107%,116%,95.9%,114%,90.9%,89.8%,105%,96.3%,108%,107%,–,111%,114%,105%,111%,114%,102%,106%
CCCCn1c(=O)c(C2CNC(=O)c3ccccc3N2)cc2ccccc21 (stereo unspecified),95%,111%,111%,91.8%,102%,95.2%,92.5%,92.4%,111%,108%,99.3%,107%,77.5%,111%,98.9%,96.8%,89.9%,107%,–
COc1ccc(C(=O)/C=C/c2cccc([N+](=O)[O-])c2)c(OC)c1,32.6%,49.2%,66%,26.1%,1.68% (active),67.5%,7.28% (active),-7.25% (active),60.2%,25.3%,8.25% (active),70.5%,34.7%,-33.8% (active),25%,35.5%,8.09% (active),30.6%,66.4%
CCC1CCc2nc3sc(C(=O)Nc4cccc(C)c4)c(N)c3cc2C1 (stereo unspecified),101%,96%,94.8%,87%,88.1%,55.2%,71.5%,94.9%,93%,78.3%,35.8%,47.4%,79.8%,83.9%,77.6%,70.4%,73.1%,55.1%,56.3%
O=C(c1ccncc1)N1N=C(c2ccc(Cl)cc2)CC1c1c[nH]c2ccccc12 (stereo unspecified),85.9%,82.7%,96.3%,75.1%,96.8%,94.7%,80.8%,104%,97.9%,102%,88.3%,96.7%,71.3%,112%,94.2%,97%,97%,95.3%,95.9%
O=S(=O)(O)CCl,97.2%,106%,105%,112%,113%,106%,77.8%,99.1%,113%,109%,94.6%,102%,108%,107%,100%,102%,101%,97.1%,98.5%
Nc1c(C(=O)Nc2ccccc2)sc2nc3c(cc12)CCC3,87.9%,85.3%,101%,96.4%,91%,55.6%,83.9%,101%,108%,96.8%,35.4%,77.9%,80.7%,95.4%,94%,106%,80.2%,69.7%,90.5%
Clc1ccc(/C=C/c2nc(N3CCOCC3)c3nc(Cl)c(Cl)cc3n2)cc1,92.2%,106%,111%,110%,105%,94.1%,95.5%,92.2%,102%,103%,79.3%,113%,110%,117%,97.3%,91.9%,98.6%,96.4%,106%
CCn1cc(C2NC(=O)c3cc(F)ccc3N2)c2cccc(Cl)c21 (stereo unspecified),30.8%,49.5%,45.5%,28.5%,6.22% (active),72%,-22.1% (active),42.3%,–,11.6%,5.32% (active),53.7%,19%,–,41.2%,10.4%,-26.6% (active),1.23% (active),–
CC/C(=C(\c1ccc(O)cc1)c1ccc(OCCN(C)CCN(C)C(=O)CCC(=O)c2c(C)[nH]c(/C=C3\N=C(c4ccc[nH]4)C=C3OC)c2C)cc1)c1ccccc1,80.1%,77%,70.4%,91.3%,58.2%,58.8%,81.9%,87.5%,89.8%,46.9%,5.83% (active),55.4%,9.16% (active),66.1%,69.8%,95.9%,63.2%,20.7%,104%
CCN(Cc1ccc(CN(CC)C(=O)C(Cl)(Cl)Cl)cc1)C(=O)C(Cl)(Cl)Cl,67.6%,83.9%,118%,98.2%,86.7%,33.1%,74%,72.6%,95.7%,97.7%,27%,68.4%,98.2%,101%,80.5%,76.4%,101%,89.9%,–
CCCCC[C@@H]1Cc2cc(O)c(C(=O)O)c3c2[C@H](C[C@@]2(CCCO2)O3)O1,103%,110%,121%,93.6%,121%,4.89% (active),89.7%,103%,112%,111%,58.1%,121%,101%,73.4%,116%,101%,103%,103%,–
O=[N+]([O-])c1cccc(-c2cc(-c3cc(Br)ccc3O)[nH]n2)c1,28.5%,52.6%,24.4%,25.2%,7.48% (active),4.45% (active),15.1%,27.2%,17.6%,35.1%,12.4%,5.27% (active),27%,58.1%,23.6%,40.4%,34%,35.6%,–
COc1cc(NC(=O)CCl)ccc(=O)c1,53.7%,122%,86.4%,113%,77.4%,79%,17.2%,106%,82.6%,83.5%,75.2%,87.7%,58.6%,84.7%,77.6%,80.9%,83.5%,78.6%,66%
C=CCN=C1NC(=O)/C(=C/c2cc(C(C)(C)C)c(O)c(C(C)(C)C)c2)S1,90.2%,97.7%,87.9%,77.2%,72.8%,82.2%,44.5%,66.1%,81.3%,84%,30.8%,75.4%,86.8%,62.4%,82%,69.3%,87.6%,52.4%,93%
COc1cccc(-c2nc3sccn3c2-c2ccnc(NCCCNS(=O)(=O)c3ccccc3)n2)c1,36.1%,23.3%,75.3%,119%,53.7%,56.5%,27.3%,62.6%,21.3%,52.1%,25.5%,36.4%,59.5%,67.1%,62.7%,55%,70.4%,25.2%,65.7%
